The whole screen tested about 96,000 compounds, of which about 20,000 (21%) were called active. Only a sample is shown. Unmarked numbers belong to inactive results.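 The calls were made as follows: active = CYP2C19 inhibition above a set limit at 5 µM in the primary screen (cut at about 50% in these data); inactive = the rest.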
target: Cytochrome P450 2C19 (Homo sapiens) (UniProt P33261); experiment: blockers of cytochrome P450 2C19 activity – biochemical, luminescence, ADME assay, primary screen (AID 778); conditions: CYP2C19 Supersomes, luciferin-H EGE luminescence, 30 min; at 5 µM; hits give high values;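 also: plate controls were negative control wells for no effect and 2.5 mM tranylcypromine positive control for full effect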
Sequence (P33261 whole entry, looked up): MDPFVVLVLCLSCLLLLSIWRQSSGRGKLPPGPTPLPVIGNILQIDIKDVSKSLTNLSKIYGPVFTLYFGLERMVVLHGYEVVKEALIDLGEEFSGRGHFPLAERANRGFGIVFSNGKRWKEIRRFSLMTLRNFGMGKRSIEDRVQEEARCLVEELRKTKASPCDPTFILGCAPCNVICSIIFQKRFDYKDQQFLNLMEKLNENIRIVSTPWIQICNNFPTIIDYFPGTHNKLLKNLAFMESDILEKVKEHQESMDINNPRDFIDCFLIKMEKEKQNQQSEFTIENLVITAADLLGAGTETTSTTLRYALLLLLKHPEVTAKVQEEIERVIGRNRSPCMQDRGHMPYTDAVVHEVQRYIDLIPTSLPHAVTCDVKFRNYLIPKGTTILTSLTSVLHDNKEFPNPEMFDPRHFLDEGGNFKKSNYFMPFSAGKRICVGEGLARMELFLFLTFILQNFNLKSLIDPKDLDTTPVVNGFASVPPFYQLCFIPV

| Structure (SMILES) | inhibition |
| --- | --- |
| CCCc1[nH]nc2c1C(c1ccc(Br)s1)C(C#N)=C(N)O2 (configuration not stated) | 34.4% |
| COc1ccc(OC)c(N=Cc2c(O)[nH]c3ccccc23)c1 | 7.7% |
| COc1cc(C(=O)N2CCN(C/C=C/c3ccccc3)CC2)cc(OC)c1C | 68.8% (active) |
| CCC(C)n1[nH]c(=O)cc1N (configuration not stated) | 6.5% |
| CCCCC(=O)Nc1nc(C)c(-c2csc(Nc3ccc(Cl)cc3)n2)s1 | 45.9% |
| CC(C)Cn1c(N)c(C(=O)NCc2cccs2)c2nc3ccccc3nc21 | 19.7% |
| C1=C(N2CCOCC2)/C(=C/c2nc3ccccc3[nH]2)CC1 | 20.6% |
| Cc1cc(=O)oc2cc(NC(=O)C3CC(=O)N(Cc4ccccc4)C3)ccc12 (configuration not stated) | 52.5% (active) |
| COc1ccc(-c2c3c(=O)n(C)c(=O)n(C)c3cn2-c2cccc(OC)c2)cc1 | -4% |
| Cc1cccc2c(=O)n3c(nc12)CCCCC3 | 28.1% |
| O=C1c2ccncc2C(=O)N1C1CCCCC1 | -1.7% |
| CC(=O)CCS(=O)(=O)c1ccc(C)c(C)c1 | 35.1% |
| CCOC(=O)CSc1nc2c(c(=O)n(Cc3ccccc3Cl)c(=O)n2C)n1C | -6% |
| Cc1ccc(S(=O)(=O)NCc2csc(C)n2)c(C)c1 | 13.3% |
| CC(=O)c1c(C)[nH]c(C(=O)NCCCN2CCCC2)c1C | -10.9% |
| COc1ccc(S(=O)(=O)N2CCCC(C(=O)N3CCN(C)CC3)C2)cc1C (configuration not stated) | 30% |
| COc1cc2c(cc1NC(=O)CN1CCN(S(=O)(=O)c3ccc(F)cc3)CC1)oc1ccccc12 | 11.9% |
| COc1ccc(CN2C(=O)CN=C2Nc2ccc(C)cc2C)cc1 | 82.7% (active) |
| C/C(=N\NC(=O)Cc1ccc(Cl)cc1)c1ccccn1 | 39.5% |
| Cc1ccc(S(=O)(=O)NCc2cn3ccsc3n2)c(C)c1 | 11.3% |
| O=c1c2ccccc2oc2nc(C3CCCCC3)n(Cc3ccco3)c(=O)c12 | 50.7% (active) |
| C=CCn1c2ccccc2c2nnc(SC(CC)C(=O)Nc3nc(C)c(C(=O)OCC)s3)nc21 (configuration not stated) | 48.6% |
| COc1ccc(C(=O)c2c(C)oc3cc([N+](=O)[O-])c(O)c([N+](=O)[O-])c23)cc1 | 6.5% |
| Cc1ccc(N2CCN(c3ccc(C)cc3)C2c2ccccn2)cc1 | 27.1% |
| O=C(Nc1ccc2c(c1)OCCO2)c1ccncc1 | 76.5% (active) |
| CC(=O)Nc1ccccc1OC(=O)N1CCOCC1 | 0.3% |

| Structure (SMILES) | inhibition |
| --- | --- |
| c1ccc2c(NCC3CCCO3)nc(-c3ccncc3)nc2c1 (configuration not stated) | 94.5% (active) |
| FC(F)(F)c1cccc(-c2cc3ccccc3nc2N2CCCC2)c1 | 16.1% |
| Cc1ccc(C(=O)NCC(=O)O)cc1S(=O)(=O)N1CCCCC1 | -12.8% |
| O=C(Cn1[nH]c(=O)c2ccccc2c1=O)Nc1cccc(-c2nnc3n2CCCCC3)c1 | 25.7% |
| O=C(NCc1ccccn1)c1ccc2nc(-c3ccco3)c(-c3ccco3)nc2c1 | 43.6% |
| COC(=O)c1ccccc1NC(=O)c1cncc(Br)c1 | 30.8% |
| CCOC(=O)CC1C(=O)NCCN1C(=O)COc1ccc(Br)cc1C (configuration not stated) | 15.5% |
| COc1ccccc1N1CCN(C(=O)c2cn(-c3ccccc3)nc2-c2cccnc2)CC1 | 93.8% (active) |
| Cc1cc(C)nc(N2C(=O)CC(Cc3ccccc3)C2=O)n1 (configuration not stated) | 15.5% |
| O=C(O)CCN=C1CCc2ccccc2N1 | 0.2% |
| Cc1ccc(SCC(=O)c2cc(C)c(OC(=S)N(C)C)c(C)c2)cc1 | 66.7% (active) |
| CCCCn1c(SCC(=O)NCCc2ccc(OC)c(OC)c2)nc2c1c(=O)n(C)c(=O)n2C | -14.1% |
| O=C(Nc1cc(-c2nn(CC(=O)N3CCCCC3)c(=O)c3ccccc23)ccc1N1CCOCC1)c1ccc(Cl)cc1 | 7.3% |
| COCC(C)NC(=O)c1ccc(-n2nc(C(F)(F)F)cc2-c2cccs2)cc1 (configuration not stated) | 12.4% |
| CCCCN(CC)CCCNC(=O)CS(=O)(=O)Cc1nc(-c2cccc(OC)c2)oc1C | -1.1% |
| CCOc1ccccc1N=C1NC(=O)CS1 | -12.1% |
| COc1cccc(N2CCN(C3CC(=O)N(c4ccc(Cl)cc4)C3=O)CC2)c1 (configuration not stated) | -17.1% |
| CCN(CC)CCNC(=O)CCCCCn1c(=O)[nH]c2cc(C(=O)OC)ccc2c1=O | 0% |
| COc1ccc2c3c(c(=O)oc2c1OCC(=O)C(C)(C)C)CCCC3 | 15.9% |
| Cn1c(Cn2nnc3ccccc32)nnc1SCC(=O)c1ccccc1F | 7.9% |
| CCC(=O)Nc1nc2ccccc2n1Cc1ccccc1C | 49.7% |
| c1ccc2[nH]c(-c3nc4ccccc4[nH]3)nc2c1 | 53.1% (active) |
| Cc1ccc(C2=NN(C)c3nc4ccccc4n3C2)cc1 | 12.8% |
| COc1cc(Br)cc(/C=N/c2ncn[nH]2)c1O | 0.3% |
| CCCOC(=O)Nc1sc2c(c1C(=O)OCC)CCC2 | -7.3% |
| CN1/C(=C\C=C2\N=C(c3ccc(F)cc3)OC2=O)C(C)(C)c2ccccc21 | 45.9% |

| Structure (SMILES) | inhibition |
| --- | --- |
| Cn1sc(NC(=O)c2ccccc2)nc1=O | 0.2% |
| CCc1nn(-c2cc(Oc3cccc4ccccc34)nc(-c3ccccc3)n2)c(N)c1C#N | 0.4% |
| CCOC(=O)N1CCN(C(=O)CN(c2ccc(C)c(C)c2)S(=O)(=O)c2ccccc2)CC1 | 63.2% (active) |
| C=CCNC(=O)c1csc(-c2ccccc2)n1 | 67.4% (active) |
| CCN(CC)S(=O)(=O)c1ccc2nc(CSc3nnnn3-c3ccc(O)cc3)[nH]c2c1 | 66.1% (active) |
| CCCc1[nH]nc2c1C(c1ccc(OC)c(Cn3nc(C)c(Br)c3C)c1)C(C#N)=C(N)O2 (configuration not stated) | 8% |
| COc1ccc(Nc2cc(=O)oc3ccccc23)cc1 | 17.7% |
| CC(=O)Nc1cccc2c1[n+]([O-])c(C)c(C)[n+]2[O-] | 5% |
| O=C(c1ccccc1)N1CCN(C(=O)N2CCCCC2)CC1 | 39.7% |
| CCOC(=O)c1[nH]c2c(c1C)C(=O)CC(c1ccc(N(C)C)cc1)C2 (configuration not stated) | 6.7% |
| O=S(=O)(NCc1ccccn1)c1ccc(Br)s1 | 61.6% (active) |
| CCOc1ccc(C(=O)NC(C(=O)NCc2ccccn2)C(C)C)cc1 (configuration not stated) | 26.7% |
| O=C(CN1CCN(c2ccccn2)CC1)NC1CCCCC1 | 6.6% |
| O=C(/C=C/Nc1ccccc1)c1cnc(-c2ccccc2)s1 | 0.3% |
| COc1ccc(N(CC(=O)NC2CCCCCCC2)S(=O)(=O)c2c(C)nn(C)c2C)cc1 | 42.8% |
| CCOC(=O)c1nc(Nc2ccc(C(=O)OC)cc2)c2ccccc2n1 | 49.1% |
| CS(=O)(=O)c1ccc2nc(NC(=O)C3CCCCC3)sc2c1 | -0.8% |
| COc1cccc(-c2cc3nc4c(c(N5CCC6(CC5)OCCO6)n3n2)CCCC4)c1 | 24.8% |
| CC(C)Oc1ccc(C2NC(=O)NC2=O)cc1 (configuration not stated) | -16.7% |
| Cc1cccc(Cn2c(N3CCN(c4ccccc4)CC3)nc3c2c(=O)n(C)c(=O)n3C)c1 | 72.8% (active) |
| COc1ccccc1N1CCN(C(=O)c2cc(-c3ccc(Br)cc3)on2)CC1 | -2.9% |
| COc1cc(C2C(C(=O)c3ccc(C)o3)=C(O)C(=O)N2Cc2cccnc2)ccc1O (configuration not stated) | -12.6% |
| CCOc1ccc2nc(NC(=O)CSc3nc4c(c(=O)n(C)c(=O)n4C)n3CC)sc2c1 | 32.4% |
| COc1ccc(-c2nc(CCNC(=O)c3ccc(Br)o3)cs2)cc1 | 58.8% (active) |
| COc1ccc(Cn2c(=O)sc3ccccc32)cc1OC | 99.8% (active) |
| Cc1cc(C=O)c(C)n1-c1ccc(NC2CCCCC2)c([N+](=O)[O-])c1 | -2.5% |

| Structure (SMILES) | inhibition |
| --- | --- |
| O=C(C1CCN(S(=O)(=O)Cc2ccccc2)CC1)N1CCCc2ccccc21 | 61.9% (active) |
| CCCc1nc2ccccc2c(=O)n1/N=C/c1ccc(O)c(O)c1 | 54.2% (active) |
| COC(=O)c1ccc(NC(=O)CSc2nnc(-c3ccncc3)n2C)cc1 | 54.6% (active) |
| CCOC(=O)N1CCN(C(=O)Cc2ccc(-n3c(=S)[nH]c4ccccc4c3=O)cc2)CC1 | 17.9% |
| COc1ccc(C(=O)NC(=S)Nc2ccccc2N2CCN(S(C)(=O)=O)CC2)cc1OC | 75.2% (active) |
| COc1ccc(-n2cnc3cc(NCc4ccco4)ccc32)cc1 | 42.6% |
| O=C1c2cccnc2C(Nc2ccc(S(=O)(=O)N3CCCCCC3)cc2)N1Cc1ccccc1 (configuration not stated) | 40.6% |
| CC(C)c1ccc(NC(=O)CCN2C(=O)c3ccc([N+](=O)[O-])cc3C2=O)cc1 | 8.5% |
| O=C1CCCN1CCCNc1ncnc2c1[nH]c1ccccc12 | 39% |
| CC1CC(C)CN(CC(=O)Nc2ccc(S(N)(=O)=O)cc2)C1 (configuration not stated) | 4.7% |
| CCOC(=O)c1cnc(SCC(=O)Nc2cccc(OC)c2)nc1N | -12.1% |
| O=C(c1cc(-c2ccccc2O)on1)N1CCCC1 | 17.3% |
| Cc1ccc(-n2ncc3c(=O)[nH]cnc32)c(C)c1 | -3.8% |
| O=C(NCCc1ccccc1)c1ccc(NC2=NC3CS(=O)(=O)CC3S2)cc1 (configuration not stated) | 5% |
| Cc1cc(C(=O)CSc2nc(N)cc(=O)[nH]2)c(C)n1CCc1ccc(Cl)cc1 | 37% |
| Cc1nnc(NC(=O)CSc2nc(C3CCCCC3)nc3ccccc23)s1 | -1.4% |
| Cc1noc(NS(=O)(=O)c2ccc(N3CC(O)=C(c4ccccc4)C3=N)cc2)c1C | -16.7% |
| CC(NCCO)C(=O)C12CC3CC(CC(C3)C1)C2 (configuration not stated) | -5.4% |
| N#Cc1c(N)nc2c3c(sc(=N)c2c1N)NC(=O)CC3c1ccccc1Cl (configuration not stated) | -0.8% |
| COc1ccc(OC)c(C(c2nnnn2C(C)(C)C)N2CCc3ccccc3C2)c1 (configuration not stated) | 94.8% (active) |
| Cc1ccc(SC(=O)COc2ccc(C)c(C)c2)cc1 | 1.6% |
| CCCCn1ccnc1C(=O)c1cccc(S(=O)(=O)N2c3ccccc3CC2C)c1 (configuration not stated) | 83.1% (active) |
| O=C(CCCOc1ccccc1)NCc1ccco1 | 36.6% |
| CSc1ccccc1-c1nnc(-c2ccc(Cl)cc2)o1 | -15.2% |

— PubChem BioAssay AID778 (Sanford-Burnham Center for Chemical Genomics, 2007)
